# Assay results reported in PubChem BioAssay (EPA / NIEHS).
# “And” between values parts separate entries of the source, which are not always exact repeats. Equal values may be shown once. Records with an inconclusive call do not appear. The source made the active and inactive calls. Rule for the calls, unless noted: active = hit-call score of the fitted dose curve at least 0.9, where 1 is the maximum; inconclusive = response in the unintended direction; inactive = score below 0.9.
# What was measured:
# [1] = CCTE_Simmons_CellTiterGLO_HEK293T: Viability Assessment in CCTE's Assays for Thyroperoxidase (TPO) Inhibition, Simmons Lab (AID 2283665);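 for AC50: cells exposed to compound for 24 h before readout; actives reduce ATP signal below DMSO vehicle meaning cytotoxicity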
# Procedure, shortened: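 Luciferase-coupled ATP content after 24 h exposure gives viability; 8-point series from 5 nM to 87.5 uM final in 0.5% DMSO. Human HEK293T cells, 1% FBS medium, three biological replicates, dichlone positive control.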
# [2] = CPHEA_Stoker_NIS_Cytotoxicity: Cytotoxicity Assessment for CPHEA's Radioactive Iodide Uptake (RAIU) Assay for Sodium/Iodide Symporter (NIS) Inhibition, Stoker and Laws Labs (AID 2283897)
# Procedure, shortened: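 ATP luminescence (Cell Titer Glo) measured viability, with loss of signal normalized to DMSO controls. Cells: hNIS-HEK293T-EPA, seeded 40 hours prior. Dosing: 0.001–100uM, 2 hours, room temperature, uptake buffer pH 7.4.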
# [3] = molecular target: Nucleoli Translocation, AR (gene 367) (UniProt P10275); assay: UPITT_HCI_U2OS_AR_TIF2_Nucleoli_Antagonist: University of Pittsburgh U2OS Androgen Receptor-Transcriptional Intermediary Factor 2 (AR-TIF2) Antagonism High Content Imaging Assay for Nucleoli Translocation (AID 2283997)
# Chain of Nucleoli Translocation, AR (gene 367) (P10275 whole entry, looked up): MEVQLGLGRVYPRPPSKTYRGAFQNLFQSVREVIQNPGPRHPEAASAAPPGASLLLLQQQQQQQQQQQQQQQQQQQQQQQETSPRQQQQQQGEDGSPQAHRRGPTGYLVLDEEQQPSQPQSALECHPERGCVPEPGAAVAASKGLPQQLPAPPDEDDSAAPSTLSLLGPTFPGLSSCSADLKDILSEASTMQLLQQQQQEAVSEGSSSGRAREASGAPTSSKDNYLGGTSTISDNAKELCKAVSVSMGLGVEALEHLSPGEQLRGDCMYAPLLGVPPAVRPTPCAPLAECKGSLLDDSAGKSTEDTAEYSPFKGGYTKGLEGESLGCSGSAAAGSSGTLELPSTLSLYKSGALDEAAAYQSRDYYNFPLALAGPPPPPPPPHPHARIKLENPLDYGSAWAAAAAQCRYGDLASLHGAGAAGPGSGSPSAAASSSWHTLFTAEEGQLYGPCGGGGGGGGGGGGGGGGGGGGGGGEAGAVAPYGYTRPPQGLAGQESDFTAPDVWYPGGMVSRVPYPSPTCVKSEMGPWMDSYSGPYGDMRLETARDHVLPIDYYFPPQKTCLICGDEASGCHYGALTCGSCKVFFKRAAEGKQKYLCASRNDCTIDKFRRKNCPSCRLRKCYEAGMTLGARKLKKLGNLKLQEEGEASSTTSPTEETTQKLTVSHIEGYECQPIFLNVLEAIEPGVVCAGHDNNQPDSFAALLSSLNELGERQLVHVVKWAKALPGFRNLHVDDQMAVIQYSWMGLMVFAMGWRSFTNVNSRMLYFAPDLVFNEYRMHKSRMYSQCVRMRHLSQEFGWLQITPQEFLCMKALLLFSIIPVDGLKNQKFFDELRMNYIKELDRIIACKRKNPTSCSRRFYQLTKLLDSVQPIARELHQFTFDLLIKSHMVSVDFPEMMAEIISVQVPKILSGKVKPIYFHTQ
# Procedure, shortened: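 An antagonist-mode imaging screen: engineered U2OS (AR-RFP, TIF2-GFP) exposed to 20 uM compound, 0.2% DMSO. Activity reflects nucleolar red fluorescence change relative to DHT baseline.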
# [4] = CCTE_Deisenroth_AIME_384WELL_CTox_Inactive: Cytotoxicity Assessment (CTOX) in CCTE's 384-well Estrogen Receptor Transactivation Assay without AIME metabolic competence (metabolism negative), Deisenroth Lab (AID 2284039);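 note: cell viability via live-cell protease substrate cleaved to fluorescent probe; cells exposed 24 h to medium preincubated 2 h with alginate-water beads without S9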
# Procedure, shortened: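 Metabolism-negative arm: chemicals (10-point, 0.002 - 200 uM) preincubated 2 h with alginate-water lids, medium moved onto VM7Luc4E2 cells for 24 h. Fluorescent live-cell protease readout; bidirectional curve fit.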
# [5] = molecular target: rat Thyrotropin Releasing Hormone Receptor (TRH), Trhr (gene 25570) (UniProt Q01717); assay: NVS_GPCR_rTRH: NovaScreen (NVS) G Protein-Coupled Receptor Assay for rat Thyrotropin Releasing Hormone Receptor (TRH) (AID 2283329);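 note: hit means lower bound tracer signal versus DMSO baseline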
# Chain of rat Thyrotropin Releasing Hormone Receptor (TRH), Trhr (gene 25570) (Q01717 whole entry, looked up): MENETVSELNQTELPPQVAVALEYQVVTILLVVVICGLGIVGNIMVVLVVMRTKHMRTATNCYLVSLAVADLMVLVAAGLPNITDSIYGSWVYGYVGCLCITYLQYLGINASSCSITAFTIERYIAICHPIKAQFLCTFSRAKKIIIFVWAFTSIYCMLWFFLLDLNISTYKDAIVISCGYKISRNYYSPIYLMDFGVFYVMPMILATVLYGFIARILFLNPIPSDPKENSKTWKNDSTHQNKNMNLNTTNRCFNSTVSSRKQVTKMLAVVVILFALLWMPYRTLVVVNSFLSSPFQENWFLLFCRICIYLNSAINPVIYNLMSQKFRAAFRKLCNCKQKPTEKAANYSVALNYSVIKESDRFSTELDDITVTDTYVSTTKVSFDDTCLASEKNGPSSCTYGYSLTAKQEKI
# Procedure, shortened: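 Rat forebrain membrane prep, radioligand displacement, filter scintillation readout at 4 h. Single conc 25 uM, duplicate; actives retested as concentration series. DMSO = negative control/baseline.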
# [6] = molecular target: rat Peripheral-type Benzodiazepine Receptor (PBR), Tspo (gene 24230) (UniProt P16257); assay: NVS_MP_rPBR: NovaScreen (NVS) Membrane Protein Assay for rat Peripheral-type Benzodiazepine Receptor (PBR) (AID 2283335)
# Chain of rat Peripheral-type Benzodiazepine Receptor (PBR), Tspo (gene 24230) (P16257 whole entry, looked up): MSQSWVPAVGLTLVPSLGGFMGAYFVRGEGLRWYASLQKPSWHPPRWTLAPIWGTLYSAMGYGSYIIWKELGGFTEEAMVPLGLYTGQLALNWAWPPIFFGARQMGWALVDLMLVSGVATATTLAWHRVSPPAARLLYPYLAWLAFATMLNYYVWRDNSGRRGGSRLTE
# Procedure, shortened: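 Competitive displacement of specific radioligand from rat kidney membrane PBR, read by filtration and scintillation after 1 h. Compounds first tested at 25 uM in duplicate, then in concentration series; signal loss relative to DMSO.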
# [7] = molecular target: Peroxisome proliferator-activated receptor gamma (Homo sapiens) (UniProt P37231); assay: NVS_NR_hPPARg: NovaScreen (NVS) Nuclear Receptor Binding Assay for human Peroxisome Proliferator-activated Receptor gamma (PPARg) (AID 2283370)
# Chain of Peroxisome proliferator-activated receptor gamma (Homo sapiens) (P37231 whole entry, looked up): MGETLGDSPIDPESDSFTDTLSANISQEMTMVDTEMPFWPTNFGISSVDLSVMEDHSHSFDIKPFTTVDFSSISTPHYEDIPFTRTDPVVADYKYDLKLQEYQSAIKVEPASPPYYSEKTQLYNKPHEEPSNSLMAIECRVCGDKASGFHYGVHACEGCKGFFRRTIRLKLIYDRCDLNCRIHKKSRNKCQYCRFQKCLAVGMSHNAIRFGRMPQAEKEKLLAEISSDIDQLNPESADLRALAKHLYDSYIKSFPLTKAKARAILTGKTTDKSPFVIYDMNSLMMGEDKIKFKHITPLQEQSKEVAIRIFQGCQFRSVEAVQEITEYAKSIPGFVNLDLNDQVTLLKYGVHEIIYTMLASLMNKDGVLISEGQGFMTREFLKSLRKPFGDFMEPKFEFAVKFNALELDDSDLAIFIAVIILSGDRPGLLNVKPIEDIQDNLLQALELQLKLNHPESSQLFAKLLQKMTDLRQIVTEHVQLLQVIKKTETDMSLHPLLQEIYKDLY
# Procedure, shortened: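 Chemicals were tested first in duplicate at 25 uM, then in concentration series if active. Binding to cell-free PPARg protein was measured by fluorescence polarization after 2 h, with loss of signal scored against DMSO.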
# [8] = CEETOX_H295R_11DCORT: CeeTox H295R High-throughput Steroidogenesis Assay for 11-Deoxycortisol (11DCORT) (AID 2283432; active = hit-call score of the fitted dose curve at least 0.9, where 1 is the maximum; inactive = score below 0.9;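 for AC50: 11-deoxycortisol secreted into the medium measured by LC-MS/MS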); conditions: actives raise or lower the signal
# Procedure, shortened: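 Adrenal carcinoma line H295R, run per OECD 456 with minor changes, was forskolin-stimulated (10 uM, 48 h) before a 48 h chemical exposure at 0.1% DMSO. Secreted 11-deoxycortisol was quantified by HPLC-MS/MS.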
# [9] = CEETOX_H295R_OHPREG: CeeTox H295R High-throughput Steroidogenesis Assay for OH-Pregnenolone (OHPREG) (AID 2283434; active = hit-call score of the fitted dose curve at least 0.9, where 1 is the maximum; inactive = score below 0.9); conditions: actives raise or lower the signal
# Procedure, shortened: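 Readout: HPLC-MS/MS of 17alpha-hydroxypregnenolone in medium after 48 h chemical exposure of H295R cells pretreated with forskolin. Values fitted bidirectionally relative to DMSO; chemicals reducing viability to 20–70% were retested after 10-fold dilution.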
# [10] = CEETOX_H295R_OHPROG: CeeTox H295R High-throughput Steroidogenesis Assay for OH-Progesterone (OHPROG) (AID 2283435; active = hit-call score of the fitted dose curve at least 0.9, where 1 is the maximum; inactive = score below 0.9;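 for AC50: 17alpha-hydroxyprogesterone secreted into medium measured by HPLC-MS/MS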); conditions: actives raise or lower the signal
# Procedure, shortened: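 Medium steroid levels read by LC-MS/MS after 48 h chemical treatment (0.1% DMSO) of human adrenal H295R cells that had been forskolin-primed (10 uM, 48 h). Gain or loss fitted against DMSO; MTT cytotoxicity checked per well.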
# [11] = CEETOX_H295R_CORTIC: CeeTox H295R High-throughput Steroidogenesis Assay for Corticosterone (CORTIC) (AID 2283437; active = hit-call score of the fitted dose curve at least 0.9, where 1 is the maximum; inactive = score below 0.9;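 note: corticosterone secreted into medium quantified by mass spectrometry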); conditions: actives raise or lower the signal
# Procedure, shortened: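 Steps: seed H295R, adhere overnight; 10 uM forskolin 48 h; replace with chemical (0.1% DMSO) 48 h; extract medium with MTBE; quantify corticosterone by HPLC-MS/MS; score bidirectionally vs DMSO.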
# [12] = CEETOX_H295R_CORTISOL: CeeTox H295R High-throughput Steroidogenesis Assay for Cortisol (AID 2283438; active = hit-call score of the fitted dose curve at least 0.9, where 1 is the maximum; inactive = score below 0.9;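 note: cortisol secreted into medium quantified by LC-MS/MS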); conditions: actives raise or lower the signal
# Procedure, shortened: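 Cortisol measured by HPLC-MS/MS after MTBE extraction of medium from H295R cells exposed 48 h to chemical (0.1% DMSO), following 48 h prestimulation with 10 uM forskolin. Viability assessed by MTT in the same wells.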
# [13] = CEETOX_H295R_DOC: CeeTox H295R High-throughput Steroidogenesis Assay for DOC (AID 2283439; active = hit-call score of the fitted dose curve at least 0.9, where 1 is the maximum; inactive = score below 0.9); conditions: actives raise or lower the signal
# Procedure, shortened: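 11-Deoxycorticosterone quantified in medium by MTBE extraction and HPLC-MS/MS after 48 h chemical exposure (0.1% DMSO) of forskolin-primed (10 uM, 48 h) H295R cells. Same-well MTT viability; data fitted bidirectionally against DMSO.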
# [14] = CEETOX_H295R_PROG: CeeTox H295R High-throughput Steroidogenesis Assay for Progesterone (PROG) (AID 2283442; active = hit-call score of the fitted dose curve at least 0.9, where 1 is the maximum; inactive = score below 0.9;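 for AC50: human H295R adrenal cells primed with 10 µM forskolin before dosing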); conditions: actives raise or lower the signal
# Procedure, shortened: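 Steps: seed H295R cells and let them adhere overnight; prime 48 h with 10 uM forskolin; dose with compound in DMSO at 0.1% final for 48 h; extract medium steroids with MTBE; measure progesterone by LC-MS/MS. MTT viability was run in the same wells.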
# [15] = molecular target: human Phosphodiesterase 10 (PDE10), PDE10A (gene 10846) (UniProt Q9Y233); assay: NVS_ENZ_hPDE10: NovaScreen (NVS) Enzymatic Assay for human Phosphodiesterase 10 (PDE10) (AID 2283195)
# Chain of human Phosphodiesterase 10 (PDE10), PDE10A (gene 10846) (Q9Y233 whole entry, looked up): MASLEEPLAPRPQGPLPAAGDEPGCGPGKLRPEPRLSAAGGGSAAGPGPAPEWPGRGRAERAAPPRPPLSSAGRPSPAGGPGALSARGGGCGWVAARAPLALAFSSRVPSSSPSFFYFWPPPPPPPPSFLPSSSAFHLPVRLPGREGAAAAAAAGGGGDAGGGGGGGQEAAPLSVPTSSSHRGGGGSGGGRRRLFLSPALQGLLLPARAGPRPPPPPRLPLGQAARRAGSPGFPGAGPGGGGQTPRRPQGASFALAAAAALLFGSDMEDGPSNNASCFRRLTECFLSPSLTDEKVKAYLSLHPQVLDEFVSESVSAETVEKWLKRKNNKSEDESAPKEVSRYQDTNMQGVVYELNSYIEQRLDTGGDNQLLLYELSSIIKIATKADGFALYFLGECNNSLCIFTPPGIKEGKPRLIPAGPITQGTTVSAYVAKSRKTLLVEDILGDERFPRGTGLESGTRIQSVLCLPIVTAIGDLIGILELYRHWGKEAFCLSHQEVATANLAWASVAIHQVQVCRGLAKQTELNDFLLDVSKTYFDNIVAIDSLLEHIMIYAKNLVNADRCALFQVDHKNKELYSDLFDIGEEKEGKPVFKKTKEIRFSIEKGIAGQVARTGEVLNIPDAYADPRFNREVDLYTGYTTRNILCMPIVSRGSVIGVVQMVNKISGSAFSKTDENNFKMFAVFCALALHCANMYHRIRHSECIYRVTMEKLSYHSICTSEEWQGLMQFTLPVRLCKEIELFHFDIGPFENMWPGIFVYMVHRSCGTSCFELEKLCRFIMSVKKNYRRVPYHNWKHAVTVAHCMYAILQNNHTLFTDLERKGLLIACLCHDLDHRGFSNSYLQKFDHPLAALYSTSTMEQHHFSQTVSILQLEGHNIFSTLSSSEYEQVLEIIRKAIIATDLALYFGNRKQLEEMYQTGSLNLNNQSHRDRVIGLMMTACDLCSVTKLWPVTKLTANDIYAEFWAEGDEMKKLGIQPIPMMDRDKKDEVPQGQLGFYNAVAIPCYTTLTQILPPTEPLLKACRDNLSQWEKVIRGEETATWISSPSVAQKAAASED
# Procedure, shortened: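 Readout is fluorescence intensity following electrophoretic mobility-shift separation, 1 h after dosing of isolated PDE10A protein. Hits meeting a preset threshold at 25 uM went to concentration series (max 50 uM), analysed relative to DMSO.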
# [16] = molecular target: Cytochrome P450 2C19 (Homo sapiens) (UniProt P33261); assay: NVS_ADME_hCYP2C19: NovaScreen (NVS) CYP450-related Enzyme Activity (ADME) Assay for human CYP2C19 (AID 2283113);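 note: potency for inhibition seen as loss of fluorescent signal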
# Procedure, shortened: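 Fluorescence intensity was measured 1 hour after chemicals were added to insect-cell-derived recombinant CYP2C19 with fluorogenic substrate. Decreased signal versus acetonitrile control was taken as reduced enzyme activity; initial testing used 10 uM in duplicate.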
# [17] = molecular target: Bile acid receptor (Homo sapiens) (UniProt Q96RI1); assay: OT_FXR_FXRSRC1_1440: Odyssey Thera (OT) 24-hour HEK293T Protein-Complementation Assay for Farnesoid X receptor/SRC-1 Co-activator (AID 2283384)
# Chain of Bile acid receptor (Homo sapiens) (Q96RI1 whole entry, looked up, the tested form may be a part): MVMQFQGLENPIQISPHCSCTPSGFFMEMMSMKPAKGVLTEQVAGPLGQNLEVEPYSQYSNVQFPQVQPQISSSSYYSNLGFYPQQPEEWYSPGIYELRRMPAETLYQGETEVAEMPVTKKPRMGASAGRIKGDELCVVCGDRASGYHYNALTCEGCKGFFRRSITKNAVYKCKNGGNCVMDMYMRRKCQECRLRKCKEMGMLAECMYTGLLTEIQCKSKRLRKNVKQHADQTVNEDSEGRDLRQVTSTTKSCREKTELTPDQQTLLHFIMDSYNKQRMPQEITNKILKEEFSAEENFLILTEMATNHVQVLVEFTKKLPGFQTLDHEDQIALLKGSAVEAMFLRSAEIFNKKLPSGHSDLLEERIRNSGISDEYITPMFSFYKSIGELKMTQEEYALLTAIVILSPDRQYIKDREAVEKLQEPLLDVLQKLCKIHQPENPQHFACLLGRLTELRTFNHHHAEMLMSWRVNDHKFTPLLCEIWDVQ
# Procedure, shortened: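 Protein-fragment complementation: FXR and SRC-1 fused to reporter fragments that reassemble on interaction, read by fluorescence intensity. Human HEK293T cells measured 24 h post-dose; positive-direction fit versus DMSO.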
# [18] = molecular target: Bile acid receptor (Homo sapiens) (UniProt Q96RI1); assay: OT_FXR_FXRSRC1_0480: Odyssey Thera (OT) 8-hour HEK293T Protein-Complementation Assay for Farnesoid X receptor/SRC-1 Co-activator (AID 2283383)
# Procedure, shortened: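 Binding of FXR to coactivator SRC-1 was read as fluorescence from a reconstituted split reporter in HEK293T cells, 8 h after chemical addition. Only increases in signal versus DMSO were fit.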
# [19] = CCTE_Deisenroth_AIME_384WELL_CTox_Active: Cytotoxicity Assessment (CTOX) in CCTE's 384-well Estrogen Receptor Transactivation Assay with AIME metabolic competence (metabolism positive), Deisenroth Lab (AID 2284037);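 note: chemicals first conditioned 2 h by alginate-bound induced rat liver S9 before cells; activity means signal loss indicating cell death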
# Procedure, shortened: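 VM7Luc4E2 breast cells received medium pre-incubated 2 h with chemical over alginate microspheres holding induced male Sprague Dawley rat liver S9; viability read 24 h later by protease-substrate fluorescence. Loss of signal, bidirectional fit, 0.002–200 uM.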
# [20] = molecular target: human Ephrin type-A Receptor 1 (EphA1), EPHA1 (gene 2041) (UniProt P21709); assay: NVS_ENZ_hEphA1: NovaScreen (NVS) Enzymatic Assay for human Ephrin type-A Receptor 1 (EphA1) (AID 2283158);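 note: activity is signal loss versus DMSO meaning EphA1 kinase inhibition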
# Chain of human Ephrin type-A Receptor 1 (EphA1), EPHA1 (gene 2041) (P21709 whole entry, looked up): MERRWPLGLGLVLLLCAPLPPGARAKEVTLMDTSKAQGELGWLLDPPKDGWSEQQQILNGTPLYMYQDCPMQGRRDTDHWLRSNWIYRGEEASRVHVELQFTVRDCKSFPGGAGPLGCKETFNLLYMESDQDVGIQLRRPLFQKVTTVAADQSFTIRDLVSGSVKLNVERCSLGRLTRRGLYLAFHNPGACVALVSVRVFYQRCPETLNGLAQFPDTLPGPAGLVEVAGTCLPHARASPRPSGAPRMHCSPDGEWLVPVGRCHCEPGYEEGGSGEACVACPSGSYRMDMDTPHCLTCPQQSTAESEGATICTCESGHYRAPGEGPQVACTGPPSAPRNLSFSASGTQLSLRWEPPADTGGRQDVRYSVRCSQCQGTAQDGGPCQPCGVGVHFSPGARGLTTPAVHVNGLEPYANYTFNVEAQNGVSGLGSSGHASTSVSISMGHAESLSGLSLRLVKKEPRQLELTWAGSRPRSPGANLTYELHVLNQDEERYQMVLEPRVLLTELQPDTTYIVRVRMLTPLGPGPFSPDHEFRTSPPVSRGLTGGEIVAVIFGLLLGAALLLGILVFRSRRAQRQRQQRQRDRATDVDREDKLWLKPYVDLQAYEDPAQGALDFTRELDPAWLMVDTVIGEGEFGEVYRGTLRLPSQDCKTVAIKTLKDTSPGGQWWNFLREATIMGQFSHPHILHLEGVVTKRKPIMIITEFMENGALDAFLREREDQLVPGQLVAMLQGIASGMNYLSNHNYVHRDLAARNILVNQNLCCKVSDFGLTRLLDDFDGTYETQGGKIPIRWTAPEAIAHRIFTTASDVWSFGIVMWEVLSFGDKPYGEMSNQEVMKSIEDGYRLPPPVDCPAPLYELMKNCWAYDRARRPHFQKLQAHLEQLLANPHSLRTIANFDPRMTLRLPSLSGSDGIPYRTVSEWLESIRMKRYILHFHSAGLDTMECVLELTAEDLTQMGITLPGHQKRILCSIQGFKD
# Procedure, shortened: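 Chemicals first tested in duplicate at 25 uM against recombinant EphA1 with a fluorescent substrate; those passing threshold went to singleton dose-response topping at 50 uM. Activity read 1 h later as mobility-shift fluorescence, loss of signal relative to DMSO.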
smiles,measurement,setting,value
C=CC(=O)OCC(CC)CCCC (centres undefined),outcome,[1],inactive
O=[N+]([O-])O,outcome,[2],inactive
CN(C)N,outcome,[3],inactive
same,outcome,[4],inactive
CN(C)C(=O)C(c1ccccc1)c1ccccc1,outcome,[5],inactive
CCOP(O)OCC,outcome,[4],inactive
CCc1cccc(C)c1N(C(=O)CCl)[C@@H](C)COC,AC50,[6],4.35 µM (active)
same,outcome,[7],inactive
Cc1ccc(OP(=O)(Oc2ccc(C)cc2)Oc2ccc(C)cc2)cc1 (tested in a mixture with another compound),outcome,[5],inactive
same,AC50,[6],150 nM (active) and 5.34 µM (active)
same,outcome,[8],inactive
same,outcome,[9],inactive
same,outcome,[10],inactive
same,outcome,[11],inactive
same,outcome,[12],inactive
same,outcome,[13],inactive
same,outcome,[14],inactive
same,outcome,[2],inactive
C=CC(=O)OC,outcome,[15],inactive
CC1CCCC1.[C-]#[O+].[C-]#[O+].[C-]#[O+].[Mn],outcome,[5],inactive
same,outcome,[1],inactive
Oc1cc(Cl)ccc1Cl,outcome,[8],inactive
same,outcome,[9],inactive
same,AC50,[10],25.8 µM (active)
same,outcome,[11],inactive
same,outcome,[12],inactive
same,outcome,[13],inactive
same,AC50,[14],30.6 µM (active)
CCOC(=O)NC(=S)Nc1ccccc1NC(=S)NC(=O)OCC,AC50,[16],2.84 µM (active)
Nc1ccc(-c2ccc(N)c(N)c2)cc1N,AC50,[15],6.79 µM (active)
O=C(CCl)c1ccccc1,AC50,[1],43.8 µM (active)
same,outcome,[2],inactive
CC(C)(O)C#N,outcome,[17],inactive
same,outcome,[1],inactive
O=S(=O)(c1ccccc1)c1ccccc1,AC50,[6],8.45 µM (active)
S=c1[nH]c2ccccc2[nH]1,outcome,[15],inactive
same,outcome,[1],inactive
CCOP(=O)(OCC)Oc1ccc([N+](=O)[O-])cc1,outcome,[6],inactive
same,outcome,[18],inactive
same,outcome,[17],inactive
same,outcome,[9],inactive
same,outcome,[10],inactive
same,outcome,[14],inactive
O=C(NC(=O)c1c(F)cccc1F)Nc1ccc(Oc2ccc(C(F)(F)F)cc2Cl)cc1F,AC50,[18],56.3 µM (active)
same,AC50,[17],40.8 µM (active)
same,AC50,[9],12.4 µM (active)
same,AC50,[10],1.37 µM (active)
same,AC50,[14],1.28 µM (active)
same,outcome,[19],inactive
COC(C)(C)CCC[C@H](C)C/C=C/C(C)=C/C(=O)OC(C)C,AC50,[16],0.992 µM (active)
same,outcome,[15],inactive
CC(Cc1ccc(C(C)(C)C)cc1)CN1C[C@@H](C)O[C@@H](C)C1 (some centres undefined),AC50,[16],6.83 µM (active)
same,AC50,[18],11.3 µM (active)
same,AC50,[8],13.8 µM (active)
same,AC50,[9],0.0454 µM (active)
same,AC50,[10],0.316 µM (active)
same,outcome,[11],inactive
same,AC50,[12],39.5 µM (active)
same,AC50,[13],9.92 µM (active)
same,AC50,[14],0.053 µM (active)
same,outcome,[2],inactive
Cc1ccc(C)c2ccccc12,outcome,[18],inactive
same,outcome,[17],inactive
same,outcome,[3],inactive
same,outcome,[19],inactive
same,outcome,[4],inactive
CC(C)(C)C(O)C(Oc1ccc(-c2ccccc2)cc1)n1cncn1 (centres undefined),AC50,[8],0.0464 µM (active)
same,outcome,[9],inactive
same,AC50,[10],0.0566 µM (active)
same,outcome,[11],inactive
same,outcome,[12],inactive
same,outcome,[13],inactive
same,outcome,[14],inactive
CC(=O)/C=C/c1ccccc1,outcome,[20],inactive
CC(C)C(=O)Cl,outcome,[15],inactive
O=S(=O)(O)OOS(=O)(=O)O,outcome,[5],inactive
same,outcome,[19],inactive
same,outcome,[4],inactive
CCC(C)(C)O,outcome,[20],inactive
CC(=O)C=Cc1ccccc1,outcome,[5],inactive
same,outcome,[7],inactive
CNC(=N[N+](=O)[O-])NCC1CCOC1 (centres undefined),outcome,[5],inactive
same,outcome,[17],inactive
same,outcome,[19],inactive
CCCCCCCCCCCCCCCC[N+](C)(C)C,outcome,[5],inactive
same,AC50,[1],10.2 µM (active)
same,outcome,[2],inactive
same,outcome,[19],inactive
same,AC50,[4],100 µM (active)
